Several values for one entry are separate records, joined by “and”; a condition that tells them apart may be missing. Equal entries are not always repeated. Screen size: about 16,000 compounds; about 4,000 (25%) were called active. Inconclusive results (about 26%) are left out. The call rests on the fitted dose curve; in most records, active means well fitted curve in the direction sought with a large enough effect; inconclusive means small, poorly fitted or top-dose-only effect, or effect the other way; inactive means no such curve, though single readings can be large or run the other way. Only a sample is shown.
target: Cytochrome P450 2C9 (Homo sapiens) (UniProt P11712); test: Cytochrome panel assay with activity outcomes; details: recombinant CYP, pro-luciferin dealkylation, luminescence, p450-cyp2c9; series mostly up to 57.1 µM; activity, negative = inhibition: at the top concentration
Sequence (P11712 whole entry, looked up): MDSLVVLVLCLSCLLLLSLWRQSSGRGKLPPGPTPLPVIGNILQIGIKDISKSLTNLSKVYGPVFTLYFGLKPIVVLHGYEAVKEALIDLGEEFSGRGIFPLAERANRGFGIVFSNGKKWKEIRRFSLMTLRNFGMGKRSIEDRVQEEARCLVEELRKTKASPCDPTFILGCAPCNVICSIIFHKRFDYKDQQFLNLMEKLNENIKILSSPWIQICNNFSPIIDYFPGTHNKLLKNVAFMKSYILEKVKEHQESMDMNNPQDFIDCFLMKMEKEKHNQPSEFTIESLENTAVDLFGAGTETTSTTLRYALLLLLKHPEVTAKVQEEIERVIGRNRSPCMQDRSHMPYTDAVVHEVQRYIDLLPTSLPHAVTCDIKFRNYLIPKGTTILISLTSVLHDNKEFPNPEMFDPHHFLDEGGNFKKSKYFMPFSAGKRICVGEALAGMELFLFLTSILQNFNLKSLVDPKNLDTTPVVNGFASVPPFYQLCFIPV
Protocol: The P450 gene superfamily is involved in the metabolism and clearance of xenobiotics. This assay used various human CYP P450 isozymes to measure the dealkylation of various pro-luciferin substrates to luciferin. The luciferin is then measured by luminescence after the addition of a luciferase detection reagent. Pro-luciferin substrate concentration in the assay was equal to its KM for its CYP P450 isozyme. Inhibitors and some substrates limit the production of luciferin, and decrease measured luminescence.
NCGC Assay Protocol Summary:
1, Reagent, 2 uL, Isozyme and Pro-Luciferin
2, Library compounds, 23 nl, 40 uM to 0.24 nM dilution series
3, Controls, 23 nl, Isozyme specific inhibitor
4, Reagent, 2 uL, NADPH regeneration solution
5, Incubation time, 60 min, Isozyme specific temperature
6, Reagent, 4ul, Detection reagent
7, Incubation time, 20 min, Isozyme specific temperature
8, Detection, 1 sec, ViewLux luminescent read
The luciferase-based P450-GloTM Screening Systems were obtained from Promega (Madison, WI) for CYP 1A2 (V9770), CYP 2C9 (V9790), CYP2 C19 (V9880), CYP 2D6 (V9890), and CYP 3A4 Luciferin-PPXE (V9910) and were adapted for 1,536-well microplates and an automated protocol. The control compounds furafylline for 1A2 (F124), sulfaphenazole for CYP 2C9 (S0758), ketoconazole for CYP 2C19 (K1003), quinidine for 2D6 (Q3625), and ketoconazole for 3A4 (K1003) were purchased from Sigma Aldrich (St. Louis, MO). Recombinant P450 enzymes were obtained from baculovirus constructs expressed in insect cells (BD/Gentest).
Medium-binding white solid Kalypsys plates used. Mixtures kept on ice. 1A2: 10 nM 1A2, 100 uM Luc-ME, 100 mM KPO4; 2C9: 10 nM 2C9, 100 uM Luc-H, 25 mM KPO4; 2C19: 5 nM 2C19, 10 uM Luc-H EGE, 50 mM KPO4; 2D6: 5 nM 2D6, 30 uM Luc-ME EGE, 100 mM KPO4; 3A4: 10 nM, 25 uM Luc-PPXE. All amounts are reflected in their final concentration, working concentration is 2x.
NADPH regeneration solution: 1.3 mM NADP+, 3.3 mM glucose-6-phosphate, 3.3 mM MgCl2, 0.4 U/mL glucose-6-phosphate dehydrogenase for all isozymes, 200 mM KPO4 for 3A4. Mixture prepared at RT but kept on ice during automated run.
RT incubation in auxilliary plate hotel for 1A2, 2D6, and 3A4; 37C for 2C9 and 2C19.
Keywords: P450, CYP1A2, CYP2C19, CYP2C9, CYP2D6, CYP3A4, Luciferase, MLSMR, MLSCN, NIH Roadmap, qHTS, NCGC
On the % scale 0 is the no-effect control and ±100 the full control effect.

AC50, active:
COc1ccc(N2C(=O)NC(NC(=O)c3ccncc3)(C(F)(F)F)C2=O)cc1 (stereo not given) 6.31 µM, CSc1n[nH]c(-c2sccc2OCc2ccc(C)cc2)n1 5.01 µM, COC(=O)c1ccc(C#CC(NP(=O)(c2ccccc2)c2ccccc2)c2ccccc2)cc1 (stereo not given) 10 µM, C=Cc1c(C)c2cc3nc(cc4[nH]c(cc5nc(cc1[nH]2)C(C)=C5CCC(=O)O)c(CCC(=O)OC)c4C)[C@@]1(C)C3=CC=C(C(=O)OC)[C@H]1C(=O)OC (tested in a mixture with another compound) 1.26 µM, CCC(C)(C)NC(=O)c1ccc2c(c1)N(CC(=O)OC)C(=O)C(C)(C)O2 28.2 µM, O=C(Cn1cc(C(=O)c2ccco2)c2ccccc21)NCc1ccco1 14.1 µM, Fc1ccc(-c2[nH]ncc2-c2nnnn2-c2ccccc2)c(F)c1 7.94 µM, O=c1c(-c2cc(F)cc(F)c2)nc2cnc(N3CCNCC3)nc2n1Cc1cccs1 3.98 µM, CCN(CC)CC#CCC(C)(c1ccccc1)c1ccccc1 15.8 µM, CCOC(=O)Cc1csc(NC(=O)c2ccc(Cl)nc2)n1 11.2 µM, COc1cc(NC(=O)c2cc(Cl)ccc2Cl)ccc1-c1cc2ccccc2oc1=O 4.47 µM, C[C@H](Cc1ccc(O)c(O)c1)[C@@H](C)Cc1ccc(O)c(O)c1 12.6 µM, COC(=O)C1(CC(C)C)C=C2C(=C(c3ccccc3)C(=O)C2C)CN1 (stereo not given) 10 µM, CCN(CC)C(=S)SSC(=S)N(CC)CC 2.51 µM and 398 nM, COC(=O)[C@@]1(Cc2ccccc2)[C@H]2c3cc(C(=O)N(C)C)n(Cc4c(CO)[nH]cc(C)c4=O)c3C[C@H]2CN1C(=O)c1ccccc1 0.631 µM, COc1ccc(NC(=O)CSc2nc3ccccc3c(=O)n2CCC(=O)N2CCCCC2)cc1 3.98 µM, c1ccc(-c2nc(-c3cccs3)[nH]c2-c2ccccc2)cc1 6.31 µM, CC(=O)N1CCC2(CCCN(c3cccc(-c4ccccc4)c3)C2)CC1 12.6 µM, CCOc1cc(C)c(S(=O)(=O)Nc2ccc3cn[nH]c3c2)cc1C 2.82 µM, O=S(=O)(NCc1cn2ccsc2n1)c1ccc(Oc2ccccc2)cc1 7.08 µM, Cc1nc(NC(=O)c2ccccc2)sc1-c1csc(Nc2cccc(Cl)c2)n1 3.55 µM, O=[N+]([O-])c1ccc(N2CCCCC2)c(Cl)c1N1CCCCC1 2.24 µM, Cc1ccc(COc2ccc(Br)cc2/C=N/O)cc1 2.82 µM, CN(C)S(=O)(=O)c1cccc(NC(=O)COC(=O)c2ccc(Br)o2)c1 6.31 µM, O=C(Cn1c(-c2cscn2)nc2ccccc21)Nc1cc(F)ccc1F 15.8 µM, Cc1cccc(NC(NC(=O)c2cccnc2)C(Cl)(Cl)Cl)c1 (stereo not given) 2.24 µM, Cc1cc(NC(=O)c2ccc(S(=O)(=O)Nc3ccccc3)cc2)no1 2.24 µM, CCc1cccc2nc3c(c([Si](C)(C)C)c12)Cn1c-3cccc1=O 20 µM, CCSc1nc2ccccc2n1C(=O)/C=C\c1ccc(OC)c(OC)c1 1.58 µM, Cc1nc2cnc(Oc3ccccc3)nc2n(Cc2cccs2)c1=O 25.1 µM, O=C(Nc1ccccc1)/C(=C\c1ccncc1)NC(=O)c1ccccc1 0.2 µM, Cc1nc2c(C#N)c(C)[nH]n2c(=O)c1Cc1ccccc1 7.08 µM, COc1ccc(N(CC(=O)NN=C2CCCC2)S(=O)(=O)c2ccccc2)cc1 10 µM

AC50, inactive:
CN(C)CCCO[C@H]1[C@H]([C@H](O)CO)O[C@H]2OC(C)(C)O[C@@H]21, Cc1ccc(CN2CC34C=CC(O3)C(C(=O)NCc3ccco3)C4C2=O)cc1 (stereo not given), Nc1ncncc1-c1ccc([N+](=O)[O-])cc1

activity, negative = inhibition, inactive:
Cn1c(=O)c2[nH]c(CCC(=O)O)nc2n(C)c1=O 24.4% [at 11.4 µM], CN=C(NC#N)Nc1ccc(C2=NNC(=O)C[C@@H]2C)cc1 -11.9%, CNNCc1ccc(C(=O)NC(C)C)cc1 -25.5% [at 25.6 µM], COc1ccc(COC(=O)N/N=C2/C[C@@H](O)[C@@H](O)[C@@H]3[C@@H]4C(=O)N(C(C)(C)C)C(=O)[C@H]4CC[C@H]23)cc1 20.6% [at 11.4 µM], O=c1c(-c2ccc(F)cc2)nc2cnc(N3CCNCC3)nc2n1-c1ccccc1 -29.9%, C[N+]1(CC(=O)OCCCc2ccccc2)CCOCC1 -7.29%, CC(C)NC(=O)N1CC[C@@]2(CCCN(C(=O)c3csnn3)C2)C1 19%, O=C(Nc1ccccc1)N1CCC2(CC1)CCN(C(=O)c1ccco1)CC2 -7.61%, COC(=O)c1ccc(Oc2nc(N(C)C)nc(N3CCOCC3)n2)cc1 -44.5%, COC(=O)c1nnn(Cc2ccccc2)c1N 8.99%, CN(C)Cc1cc(C(C)(C)C)ccc1-c1ccc(C(C)(C)C)cc1CN(C)C 12.6% [at 11.4 µM], O=c1c(-c2cccc(F)c2)nc2cncnc2n1C1CC1 -5.69%, CC(=O)NCCNc1ncncc1-c1ccc(N(C)C)cc1 -1.01% [at 2.29 µM], C=CC[C@@H]1C=C[C@H](ON=C(C)C)[C@H](CO)O1 12% [at 11.4 µM], COc1ccc(-n2c(=O)c(CCc3ccccc3)nc3cnc(N(C)C)nc32)cc1 11.8%, Cc1cc(Nc2ccccc2)nc(N)n1 -3.06%, Cc1noc(C)c1C(=O)N1CCC2(CCN(C(=O)NC(C)C)CC2)CC1 -18.1%, CCn1c(=O)[nH]c2cc(Cl)c(Cl)cc21 7.2%, COc1ccc(CNc2ncncc2-c2ccc(N(C)C)cc2)c(OC)c1 -16.8% [at 2.29 µM], COc1cccc(Nc2ncc3nc(-c4cccs4)c(=O)n(CCC#N)c3n2)c1 -7.12%, CS(=O)(=O)Nc1cccc(-c2ccc3ncnc(N4CCNCC4)c3c2)c1 -12.1% [at 2.29 µM], COc1cccc(-c2ccc3ncnc(NCCNC(C)=O)c3c2)c1 -1.53% [at 2.29 µM], CC(Cc1ccccc1)N/C=C1\CC(=O)NC1=O (stereo not given) 6.55%, COc1cccc(-c2cncnc2NC2CCNCC2)c1 28.5% [at 2.29 µM], COc1cc(C(=O)N2CCN(C(=O)c3ccccc3)CC2)cc(OC)c1OC -11%, Cc1nn(Cc2ccccc2Cl)c(C)c1NC(=O)CCCn1nc(C)c([N+](=O)[O-])c1C -26.2%, CC(=O)NCCNc1ncnc2ccc(-c3c(C)noc3C)cc12 27.1% [at 2.29 µM], N#Cc1ccc(CN2CCC3(CC2)CCN(S(=O)(=O)c2ccccc2)CC3)cc1 -8.31%, Cc1ccc(S(=O)(=O)N=Nc2c(O)[nH]c3cc(O)c(C(=O)O)cc23)cc1 3.49% [at 11.4 µM], COc1cccc(-c2cc(NCc3cccnc3)ncn2)c1 -28.7% [at 2.29 µM], CCCN1C[C@H](CSC)C[C@H]2c3cccc4[nH]cc(c34)C[C@@H]21 -5.72% [at 25.6 µM], O=C(O)[C@@H](O)[C@@H](O)[C@@H](O)[C@@H](O)C(=O)O (tested in a mixture with another compound) -19.4% [at 25.6 µM], CC1CCN(CC[C@@H]2CCCN2S(=O)(=O)c2cccc(O)c2)CC1 -6.49%, C[C@H](C[C@H](N)C(=O)O)C(=O)O -0.378%, O=C(c1c[nH]c(=O)n(-c2ccccc2)c1=O)N1CCc2ccccc21 -29.8%, NS(=O)(=O)c1cc(C(=O)O)cc(N2CCCC2)c1Oc1ccccc1 2.98% [at 25.6 µM], Cn1c(=O)c2[nH]c(-c3ccc(S(=O)(=O)O)cc3)nc2n(C)c1=O -12.8%, CCCS(=O)(=O)N1CCCC(C(=O)NCCCOCC)C1 (stereo not given) 5.29%, C/C(=N\[N+](C)(C)C)c1ccc(C)c(C)c1 13% [at 11.4 µM], COc1ccc(-n2c(=O)c(-c3cccs3)nc3cnc(Nc4cccc(OC)c4)nc32)cc1 5.73%, Cn1c(=O)c(-c2ccc(Cl)cc2)nc2cnc(OCc3ccccc3)nc21 9.78%, COC(=O)N1CCC[C@@]2(CCN(C(=O)Nc3cccc(C#N)c3)C2)C1 -0.0277%, CC(=O)N[C@H](Cc1ccc(O)cc1)C(=O)O 2.06% [at 11.4 µM], Cc1cc(C(=O)OC2CCOC2=O)c2ccccc2n1 (stereo not given) 0.804%, Nc1nc2c(c(=O)[nH]1)CN(CCCN1CCOCC1)CN2 11% [at 11.4 µM], Cc1cc(O)c(C(C)C)cc1CN1CCCCC1 -3.21% [at 11.4 µM], CCOc1ccc2c(ccc(/C=C\c3cc(C)c4cccnc4c3O)[n+]2C)c1 5.89% [at 11.4 µM], Cc1nc(S(=O)(=O)N2CCOCC2)c(C#N)c(C)c1Cl 32.3%, O=C(/C=C/Nc1ccccc1)c1ccc(Oc2ncccn2)cc1 19%, CCCN1C[C@@H](CSC)C[C@H]2c3cccc4[nH]cc(c34)C[C@@H]21 -6.92%, COCC(=O)N1CCC[C@@]2(CCN(Cc3ccccc3OC)C2)C1 6.92%, COCCn1c(=O)c(C)nc2cnc(N(C)C)nc21 20.5%, Cc1cnc(CNc2ncncc2-c2ccccc2C)cn1 3.37% [at 2.29 µM], COCCn1c(=O)c(-c2cn(C)c3ccccc23)nc2cnc(Oc3ccccc3)nc21 -19%, Cn1cc(-c2nc3cncnc3n(Cc3ccc(F)cc3)c2=O)c2ccccc21 7.71%, O=C(c1cnccn1)N1CCC2(CC1)CCN(c1ccccn1)CC2 0.265%, COc1ncc2ncc(=O)n(CCC#N)c2n1 22.1%, N#C/C(=C(/O)CN1CCCCC1)c1nc(-c2ccc(Cl)cc2)cs1 0.314%, CN1CCC(=NNC(=O)CSCc2ccccc2)CC1 -24.9%, Cc1ccccc1-c1nc(NC2CC2)c2ccccc2n1 3.04% [at 2.29 µM], COc1ccc(NC(=O)N2CCC3(CC2)CCN(C(=O)c2cccc(F)c2)CC3)cc1 -15.4%, CN(C)CCN(c1ccccn1)c1ccccn1 0.501% [at 11.4 µM], COc1ccc(/C=N/n2c(C)nnc2C)c(OC)c1 -19.1%, CO[C@H]1COC(=O)[C@H](Cc2ccccc2)NC(=O)C/C=C\[C@@H](C)[C@H](OC)COC(=O)C/C=C\[C@@H]1C 2.05% [at 11.4 µM]
